# Results filed as inconclusive are left out. The source made the active and inactive calls. Unless noted, no stated cut-off is given here; in the data, active means percent of DMSO control GFP below about 86%; inactive means the rest, inconclusive results apart.
# Columns and labels:
# [1] = rapamycin-like changes in RPL19A-GFP expression – cell-based, S. cerevisiae, multiplex flow cytometry, primary screen (AID 1862);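 further: lower values mimic rapamycin by blocking the RPL19A rise seen in DMSO cells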; settings: S. cerevisiae RPL19A-GFP strain, flow cytometry fluorescence, 3 h; at 10 µM; stronger effect = lower value
# [2] = TOR pathway GLN3 branch reporter MEP2-GFP changes – S. cerevisiae, multiplex flow cytometry, primary screen (AID 1867;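 active means GFP response, as percent of the DMSO control, above the screen-wide mean plus 3 SD, about 139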;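 further: median GFP channel fluorescence of barcode-gated MEP2-GFP cells measured by flow cytometry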); settings: S. cerevisiae MEP2-GFP strain, 3 h, at 10 µM, stronger effect = higher value, 100% means same as DMSO wells
# [3] = TOR pathway RTG branch CIT2 reporter changes – S. cerevisiae, GFP fusion, multiplex flow cytometry, primary screen (AID 1870;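 active means percent response above a set limit, the screen-wide mean plus 3 SD, cut at about 130% in these data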;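 further: barcoded CIT2-GFP strain pooled with four other GFP strains with rapamycin as positive control; median GFP fluorescence per well over plate mean of DMSO wells so 100% = DMSO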); settings: S. cerevisiae CIT2-GFP expression, 3 h, at 10 µM, stronger effect = higher value
# [4] = TOR pathway LAP4-GFP level changes – S. cerevisiae, multiplex flow cytometry, primary screen (AID 1873;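 active means GFP signal, as percent of the solvent control, above the screen mean plus 3 SD, about 149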); settings: S. cerevisiae LAP4-GFP expression, 3 h, at 10 µM, stronger effect = higher value
# [5] = yeast AGP1-GFP level changes, GLN3 branch – cell-based, multiplex flow cytometry, S. cerevisiae, primary screen (AID 1887;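 active means GFP signal above the screen-wide mean plus 3 SD, that is over about 124.5% of the solvent control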;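 further: AGP1-GFP fusion strain of S. cerevisiae within a five-strain barcoded multiplex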); settings: 3 h, at 10 µM, stronger effect = higher value
# [6] = hit retest on RPL19A-GFP reporter strain – cell-based, S. cerevisiae, flow cytometry, cherry picks, mother/daughter gates, confirmation (AID 2270;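 active means GFP response below 50% of the DMSO control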); settings: 3 h, at 10 µM, stronger effect = lower value, 100 = same GFP as DMSO wells
# [7] = yeast TOR pathway reporter LAP4-GFP change – cell-based, cherry picks, flow cytometry, mother/daughter gates, confirmation (AID 2271;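 active means GFP response above 150% of the DMSO control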;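 further: ratio of sample to DMSO plate mean so 100% equals DMSO level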); settings: S. cerevisiae LAP4-GFP strain, 3 h, at 10 µM, stronger effect = higher value, 100 means same as DMSO control
# [8] = TOR pathway reporter MEP2-GFP, retest of hits – S. cerevisiae, flow cytometry GFP, cherry picks, confirmation (AID 2272;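 active means GFP response above 150% of the DMSO control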;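 further: ratio of well signal to plate DMSO mean so 100% equals DMSO level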); settings: S. cerevisiae MEP2-GFP strain, 3 h, at 10 µM, stronger effect = higher value
# [9] = TOR pathway CIT2 reporter hit retest – S. cerevisiae, GFP fusion, cherry picks, mother/daughter gates, confirmation (AID 2274;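 active means GFP response above 150% of the DMSO level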); settings: S. cerevisiae CIT2-GFP strain, flow cytometry, 3 h, at 10 µM, stronger effect = higher value
# [10] = reduced mouse 2C T cell binding to pMHC/ICAM-1 vesicles – MLPCN validation set, flow cytometry, LFA-1/ICAM-1 modulator project, pilot screen (AID 2523;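 active means response below a set limit, under 55% cells CD8-positive and vesicle-bound, and CD8 cells' 90th-percentile brightness under 279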;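 on vesicle binding response: mean PE anti-B7-1 fluorescence of CD8+ cells relative to row control; 100% = QL9-loaded vesicles with DMSO vehicle in the same plate row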); settings: 2C mouse CD8+ T cells, at 7 µM, stronger effect = lower value; double positive events: measured here: CD8+/vesicle+ event percentage
# [11] = molecular target: Integrin beta-1 (Homo sapiens) + Integrin alpha-4 (Homo sapiens) (UniProt P13612+P05556); assay: alpha4beta1 integrin LIBS antibody binding reduction – U937 cells, HUTS-21 mAb, flow cytometry, validation set, VLA-4 allosteric modulator project, pilot screen (AID 2674;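 active means inhibition above 50%, about 3 SD of the validation set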;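 further: antibody binding induced by the VLA-4 ligand LDV present at three times its Kd; 0% = LDV ligand with antibody and no compound and 100% = antibody without LDV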); settings: HUTS-21 LIBS mAb binding, at 6.7 µM, stronger effect = higher value, binding induced by LDV ligand
# Chain of Integrin beta-1 (Homo sapiens) + Integrin alpha-4 (Homo sapiens) (P05556 whole entry, looked up): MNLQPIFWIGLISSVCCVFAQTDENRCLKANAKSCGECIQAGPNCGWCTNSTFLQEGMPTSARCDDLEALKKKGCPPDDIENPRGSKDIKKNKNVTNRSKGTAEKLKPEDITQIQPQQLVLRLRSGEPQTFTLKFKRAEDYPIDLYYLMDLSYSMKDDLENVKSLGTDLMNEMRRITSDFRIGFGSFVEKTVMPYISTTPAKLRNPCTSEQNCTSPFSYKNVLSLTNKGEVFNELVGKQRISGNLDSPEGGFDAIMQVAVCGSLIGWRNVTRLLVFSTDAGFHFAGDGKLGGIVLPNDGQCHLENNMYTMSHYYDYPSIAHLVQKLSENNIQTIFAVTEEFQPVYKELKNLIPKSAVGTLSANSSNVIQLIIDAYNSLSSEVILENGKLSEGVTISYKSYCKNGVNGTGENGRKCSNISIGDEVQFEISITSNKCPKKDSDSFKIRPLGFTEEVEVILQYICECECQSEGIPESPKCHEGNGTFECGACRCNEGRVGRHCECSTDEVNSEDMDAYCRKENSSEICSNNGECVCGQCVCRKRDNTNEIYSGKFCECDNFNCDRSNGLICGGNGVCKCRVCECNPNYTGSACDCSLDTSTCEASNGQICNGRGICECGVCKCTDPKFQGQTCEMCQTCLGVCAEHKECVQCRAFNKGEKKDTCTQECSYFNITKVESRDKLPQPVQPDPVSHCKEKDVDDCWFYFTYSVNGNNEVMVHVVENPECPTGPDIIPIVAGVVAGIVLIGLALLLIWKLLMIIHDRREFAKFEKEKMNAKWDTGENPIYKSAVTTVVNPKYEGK
# Chain of Integrin beta-1 (Homo sapiens) + Integrin alpha-4 (Homo sapiens) (P13612 whole entry, looked up): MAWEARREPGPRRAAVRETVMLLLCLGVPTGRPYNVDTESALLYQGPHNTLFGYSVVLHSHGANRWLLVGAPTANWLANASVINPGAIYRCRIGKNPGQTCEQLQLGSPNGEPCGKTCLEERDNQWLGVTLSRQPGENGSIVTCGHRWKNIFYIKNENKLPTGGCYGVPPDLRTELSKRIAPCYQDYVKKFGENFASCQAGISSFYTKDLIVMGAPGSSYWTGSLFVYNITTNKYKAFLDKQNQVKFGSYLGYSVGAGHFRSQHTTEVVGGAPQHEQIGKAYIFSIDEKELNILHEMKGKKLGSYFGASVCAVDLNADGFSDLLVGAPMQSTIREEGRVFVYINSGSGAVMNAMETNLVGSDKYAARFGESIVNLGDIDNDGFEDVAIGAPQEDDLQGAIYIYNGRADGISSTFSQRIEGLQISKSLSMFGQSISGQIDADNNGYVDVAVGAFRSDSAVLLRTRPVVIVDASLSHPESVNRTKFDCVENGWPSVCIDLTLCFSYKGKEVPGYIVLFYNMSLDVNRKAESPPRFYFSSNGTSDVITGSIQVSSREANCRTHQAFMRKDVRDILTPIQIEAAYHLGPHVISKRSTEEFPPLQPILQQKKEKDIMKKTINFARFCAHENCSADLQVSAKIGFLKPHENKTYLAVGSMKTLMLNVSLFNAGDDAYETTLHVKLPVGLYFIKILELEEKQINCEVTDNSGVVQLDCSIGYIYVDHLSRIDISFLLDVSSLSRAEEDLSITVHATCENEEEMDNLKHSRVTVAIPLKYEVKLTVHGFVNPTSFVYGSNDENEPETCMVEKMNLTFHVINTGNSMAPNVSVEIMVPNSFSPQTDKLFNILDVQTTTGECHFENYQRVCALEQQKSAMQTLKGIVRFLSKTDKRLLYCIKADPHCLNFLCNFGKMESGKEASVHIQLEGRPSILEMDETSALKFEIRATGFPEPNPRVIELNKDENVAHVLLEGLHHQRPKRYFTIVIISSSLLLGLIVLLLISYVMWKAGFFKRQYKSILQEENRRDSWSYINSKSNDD
# [12] = calorie-restriction mimetic ROS inhibitors, yeast – validation compound set, pilot screen (AID 2706;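 active means superoxide response below 65% of plate, a cut near 3 SD across the whole screen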;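 further: yeast exposed to compound for one week at 30 degrees C before staining; 100% = mean of all compound wells on the same plate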); settings: S. cerevisiae aging, superoxide DHE fluorescence; at 10 µM; stronger effect = lower value
# [13] = molecular target: Beta-adrenergic receptor kinase 1 (Homo sapiens) (UniProt P25098); assay: GRK2 binders displacing RNA aptamer, biochemical, validation, human GRK2, bead flow cytometry (AID 488806;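 active means aptamer binding inhibition above 30%, about 3 SD of noise from non-fluorescent compounds; inactive means inhibition at or below 30%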); settings: bead-bound GRK2, FAM-aptamer displacement, at 10 µM, stronger effect = higher value
# Chain of Beta-adrenergic receptor kinase 1 (Homo sapiens) (P25098 whole entry, looked up): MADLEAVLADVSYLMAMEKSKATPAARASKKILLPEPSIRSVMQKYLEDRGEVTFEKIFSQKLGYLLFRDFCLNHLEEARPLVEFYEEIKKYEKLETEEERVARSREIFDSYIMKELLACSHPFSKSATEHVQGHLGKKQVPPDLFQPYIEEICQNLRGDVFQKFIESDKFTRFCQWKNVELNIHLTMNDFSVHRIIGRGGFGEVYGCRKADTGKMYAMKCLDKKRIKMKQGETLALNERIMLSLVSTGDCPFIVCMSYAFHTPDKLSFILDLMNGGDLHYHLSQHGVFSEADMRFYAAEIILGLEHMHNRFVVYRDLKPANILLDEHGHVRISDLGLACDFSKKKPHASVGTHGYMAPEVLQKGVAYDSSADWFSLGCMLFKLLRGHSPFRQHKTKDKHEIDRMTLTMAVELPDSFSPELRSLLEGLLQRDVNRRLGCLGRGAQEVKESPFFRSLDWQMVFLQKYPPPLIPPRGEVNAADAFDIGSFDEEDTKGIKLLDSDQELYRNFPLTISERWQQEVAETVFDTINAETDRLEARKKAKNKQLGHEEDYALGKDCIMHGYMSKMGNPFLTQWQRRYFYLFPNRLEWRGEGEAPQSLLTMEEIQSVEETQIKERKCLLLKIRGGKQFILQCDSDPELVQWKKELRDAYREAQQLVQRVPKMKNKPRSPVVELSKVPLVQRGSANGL
# [14] = molecular target: Beta-2 adrenergic receptor (Homo sapiens) (UniProt P07550); assay: agonist-induced loss of surface beta2AR – cell-based, FAP fluorogen, flow cytometry, validation set, pilot screen (AID 504459;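 active means percent response above 42, roughly 3 SD of non-fluorescent test compounds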;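 further: agonist-driven loss of surface beta2AR via internalization measured by FAP dye flow cytometry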); settings: Am2.2-beta2AR cells, at 10 µM, stronger effect = higher value
# Chain of Beta-2 adrenergic receptor (Homo sapiens) (P07550 whole entry, looked up): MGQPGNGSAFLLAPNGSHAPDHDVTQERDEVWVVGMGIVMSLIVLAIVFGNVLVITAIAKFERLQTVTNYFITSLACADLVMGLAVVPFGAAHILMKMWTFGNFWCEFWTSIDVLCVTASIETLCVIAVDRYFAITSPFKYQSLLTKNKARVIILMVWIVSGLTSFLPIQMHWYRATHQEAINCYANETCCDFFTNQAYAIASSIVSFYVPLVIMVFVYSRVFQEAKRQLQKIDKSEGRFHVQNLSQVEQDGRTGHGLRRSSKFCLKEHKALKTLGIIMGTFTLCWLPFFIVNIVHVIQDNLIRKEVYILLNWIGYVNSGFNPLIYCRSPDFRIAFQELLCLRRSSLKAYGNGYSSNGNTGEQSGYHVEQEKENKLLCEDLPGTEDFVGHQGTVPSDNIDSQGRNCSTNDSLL
# [15] = molecular target: AP-2 complex subunit beta (Homo sapiens) (UniProt P63010); assay: beta-arrestin/AP2 interaction blockers – biochemical, validation set, GST-AP2 beads, flow cytometry, pilot screen (AID 504541;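 active means inhibition above 54%, about 3 SD of non-fluorescent compounds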;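 further: AP2 carries R879A mutation and is captured from E. coli lysate; bead-bound FITC arrestin peptide fluorescence measuring arrestin peptide binding to AP2; 0% = DMSO wells and 100% = excess unlabeled arrestin peptide control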); settings: FITC arrestin peptide, at 10 µM, stronger effect = higher value, AP2 beta2 appendage fragment, R879A mutant
# Chain of AP-2 complex subunit beta (Homo sapiens) (P63010 whole entry, looked up, the tested form may be a part, one chain of several): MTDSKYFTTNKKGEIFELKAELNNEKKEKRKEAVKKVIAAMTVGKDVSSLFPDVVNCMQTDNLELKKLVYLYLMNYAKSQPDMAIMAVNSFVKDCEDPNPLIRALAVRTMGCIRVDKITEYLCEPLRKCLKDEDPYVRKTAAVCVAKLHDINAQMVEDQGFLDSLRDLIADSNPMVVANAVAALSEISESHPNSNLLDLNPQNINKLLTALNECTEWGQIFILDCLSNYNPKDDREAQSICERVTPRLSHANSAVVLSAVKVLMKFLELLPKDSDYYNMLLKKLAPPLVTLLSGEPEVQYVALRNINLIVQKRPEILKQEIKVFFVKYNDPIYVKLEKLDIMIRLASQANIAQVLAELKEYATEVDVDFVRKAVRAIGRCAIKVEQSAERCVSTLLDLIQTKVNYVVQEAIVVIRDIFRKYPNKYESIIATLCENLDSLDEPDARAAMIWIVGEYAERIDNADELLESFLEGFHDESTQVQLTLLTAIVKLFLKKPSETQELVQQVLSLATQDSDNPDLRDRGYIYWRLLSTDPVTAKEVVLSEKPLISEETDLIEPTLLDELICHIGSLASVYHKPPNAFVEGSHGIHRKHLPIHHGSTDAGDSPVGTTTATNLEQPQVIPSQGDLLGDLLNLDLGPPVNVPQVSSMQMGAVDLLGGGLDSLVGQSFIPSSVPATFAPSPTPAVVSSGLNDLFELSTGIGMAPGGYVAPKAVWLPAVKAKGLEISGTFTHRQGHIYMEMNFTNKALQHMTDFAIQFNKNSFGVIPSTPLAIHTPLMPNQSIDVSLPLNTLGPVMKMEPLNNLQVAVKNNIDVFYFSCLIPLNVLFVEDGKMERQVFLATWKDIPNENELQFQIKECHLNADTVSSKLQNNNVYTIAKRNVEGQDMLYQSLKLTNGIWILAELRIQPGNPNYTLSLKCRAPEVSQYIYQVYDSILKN
# [16] = cytosolic pH regulators acting via V-ATPase – S. cerevisiae, pHLuorin, HTS validation (AID 504600; in the data active means response above about 15%;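 further: plate controls were DMSO for no effect and reference compound for full effect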); settings: V-ATPase proton transport, at 10 µM, stronger effect = higher value
# [17] = test system: anti-desmoglein-3 scFv antibody binding to human DSG3; assay: blockers of pathogenic pemphigus antibody–desmoglein-3 binding – biochemical, validation compound set, bead-based, flow cytometry, pilot screen (AID 588368;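 active means binding below the plate cutoff, the plate median minus 3 SD, with a reading above zero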;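 further: signal is the median channel fluorescence of bead-bound GFP antibody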); settings: Protein G beads, DSG3-Fc, scFv-GFP binding, at 10 µM, stronger effect = lower value
# [18] = Nile Red efflux blockade in pump-expressing yeast – validation compound set, multiplex, phenotypic, pilot screen (AID 588506;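 active means efflux inhibition above 0.42, the validation set average plus 4 SD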;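 further: Nile Red retained in cells so higher fluorescence means more efflux inhibition; 0 = negative control wells and 1 = enniatin B 25 µM full block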); settings: S. cerevisiae pump-expressing triplex, Nile Red efflux flow cytometry; at 10 µM; stronger effect = higher value; the pumps come from Candida albicans
# [19] = molecular target: ATP-binding cassette sub-family B member 6 (Homo sapiens) (UniProt Q9NP58); assay: blockers of ABCB6-driven porphyrin uptake – K562-ABCB6 cells, flow cytometry, validation set, pilot screen (AID 588550;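 active means inhibition above the screen-wide mean plus 3 SD, about 51%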;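 further: 0% = DMSO wells and 100% = benzethonium chloride 70 µM positive control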); settings: K562-ABCB6 porphyrin accumulation, 1 h, at 10 µM, stronger effect = higher value
# Chain of ATP-binding cassette sub-family B member 6 (Homo sapiens) (Q9NP58 whole entry, looked up): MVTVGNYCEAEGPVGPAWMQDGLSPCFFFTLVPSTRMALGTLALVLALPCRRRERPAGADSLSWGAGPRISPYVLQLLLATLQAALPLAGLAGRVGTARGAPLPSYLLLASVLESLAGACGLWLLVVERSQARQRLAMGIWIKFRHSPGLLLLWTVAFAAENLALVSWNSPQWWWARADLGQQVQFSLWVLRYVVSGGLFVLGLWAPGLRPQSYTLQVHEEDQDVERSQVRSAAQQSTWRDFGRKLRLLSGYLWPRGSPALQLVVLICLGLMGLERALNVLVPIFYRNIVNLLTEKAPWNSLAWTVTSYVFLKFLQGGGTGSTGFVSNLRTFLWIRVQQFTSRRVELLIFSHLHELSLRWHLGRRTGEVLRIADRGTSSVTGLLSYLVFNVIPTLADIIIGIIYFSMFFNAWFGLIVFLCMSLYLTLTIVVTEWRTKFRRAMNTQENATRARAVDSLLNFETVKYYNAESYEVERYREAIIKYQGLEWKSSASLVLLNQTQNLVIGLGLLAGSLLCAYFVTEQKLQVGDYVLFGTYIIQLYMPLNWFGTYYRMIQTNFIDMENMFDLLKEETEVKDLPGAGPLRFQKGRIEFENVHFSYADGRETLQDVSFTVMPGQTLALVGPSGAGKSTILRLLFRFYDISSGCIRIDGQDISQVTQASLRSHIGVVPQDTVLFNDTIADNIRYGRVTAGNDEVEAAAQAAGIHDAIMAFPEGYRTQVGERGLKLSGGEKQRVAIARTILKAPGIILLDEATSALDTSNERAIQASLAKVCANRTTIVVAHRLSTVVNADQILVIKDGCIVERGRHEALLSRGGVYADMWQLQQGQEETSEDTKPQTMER
# [20] = AML differentiation inducers, ER-HoxA9 marrow cells – cell-based, GFP/MAC1 double positive, flow cytometry, validation set, primary screen (AID 588685;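 active means differentiation response of at least 50%, scaled between solvent and reference control, from cells with both markers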;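 further: compound exposure lasts four days before antibody staining and flow analysis; 0% = DMSO wells and 100% = 5 µM fulvestrant positive control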); settings: stronger effect = higher value, normalized: vehicle 0, fulvestrant 100
# [21] = measured here: daughter cell gate
# [22] = measured here: mother cell gate
# [23] = measured here: daughter cell gate response
# [24] = measured here: mother cell gate response
compound,measurement,setting,value
NS(=O)(=O)c1cc2c(cc1C(F)(F)F)NC(Cc1ccccc1)NS2(=O)=O (stereo unspecified),percent of DMSO control GFP,[1],89.8% (inactive)
same,GFP response vs DMSO,[2],140% (active)
same,percent response of DMSO control,[3],106% (inactive)
same,GFP response vs DMSO,[4],82.5% (inactive)
same,"GFP response, % of DMSO",[5],90.8% (inactive)
same,GFP response vs DMSO,[6],95% (inactive)
same,GFP response vs DMSO,[6]; [21],96%
same,GFP response vs DMSO,[6]; [22],97.1%
same,GFP response relative to DMSO,[7],97.7% (inactive)
same,GFP response relative to DMSO,[7]; [23],96.5%
same,GFP response relative to DMSO,[7]; [24],97.5%
same,GFP response vs DMSO,[8],97.5% (inactive)
same,"GFP response, % of DMSO",[9],102% (inactive)
same,"GFP response, % of DMSO",[9]; [21],104%
same,"GFP response, % of DMSO",[9]; [22],104%
same,double positive events,[10],64.3%
same,vesicle binding response,[10],176% (inactive)
same,inhibition,[11],7.43% (inactive)
same,superoxide response (% of plate),[12],85% (inactive)
same,aptamer binding inhibition,[13],7% (inactive)
same,response,[14],1.02% (inactive)
same,inhibition,[15],21.3% (inactive)
same,response,[16],-2.03% (inactive)
same,binding (% of control),[17],97.4% (inactive)
same,efflux inhibition (fraction of control),[18],0.05 (inactive)
same,inhibition,[19],6% (inactive)
same,differentiation response,[20],-0.82% (inactive)
Cc1ccc(OCCCCn2ccnc2C)c(C)c1,percent of DMSO control GFP,[1],97.3% (inactive)
same,GFP response vs DMSO,[2],99.6% (inactive)
same,percent response of DMSO control,[3],95.7% (inactive)
same,GFP response vs DMSO,[4],103% (inactive)
same,"GFP response, % of DMSO",[5],110% (inactive)
same,GFP response vs DMSO,[6],99.6% (inactive)
same,GFP response vs DMSO,[6]; [21],99.4%
same,GFP response vs DMSO,[6]; [22],101%
same,GFP response relative to DMSO,[7],99.8% (inactive)
same,GFP response relative to DMSO,[7]; [23],99.7%
same,GFP response relative to DMSO,[7]; [24],100%
same,GFP response vs DMSO,[8],112% (inactive)
same,"GFP response, % of DMSO",[9],98.4% (inactive)
same,"GFP response, % of DMSO",[9]; [21],100%
same,"GFP response, % of DMSO",[9]; [22],97.7%
same,double positive events,[10],59.6%
same,vesicle binding response,[10],179% (inactive)
same,inhibition,[11],30.4% (inactive)
same,superoxide response (% of plate),[12],98.5% (inactive)
same,aptamer binding inhibition,[13],3% (inactive)
same,response,[14],-16% (inactive)
same,inhibition,[15],-1.94% (inactive)
same,response,[16],3.03% (inactive)
same,binding (% of control),[17],106% (inactive)
same,efflux inhibition (fraction of control),[18],-0.13 (inactive)
same,inhibition,[19],10% (inactive)
same,differentiation response,[20],5.85% (inactive)
CC(=O)Nc1ccccc1O,percent of DMSO control GFP,[1],87.8% (inactive)
same,GFP response vs DMSO,[2],152% (active)
same,percent response of DMSO control,[3],102% (inactive)
same,GFP response vs DMSO,[4],85.3% (inactive)
same,"GFP response, % of DMSO",[5],86.6% (inactive)
same,GFP response vs DMSO,[6],99% (inactive)
same,GFP response vs DMSO,[6]; [21],101%
same,GFP response vs DMSO,[6]; [22],99.8%
same,GFP response relative to DMSO,[7],93.8% (inactive)
same,GFP response relative to DMSO,[7]; [23],98.7%
same,GFP response relative to DMSO,[7]; [24],93.1%
same,GFP response vs DMSO,[8],100% (inactive)
same,"GFP response, % of DMSO",[9],110% (inactive)
same,"GFP response, % of DMSO",[9]; [21],105%
same,"GFP response, % of DMSO",[9]; [22],113%
same,double positive events,[10],61.6%
same,vesicle binding response,[10],142% (inactive)
same,inhibition,[11],6.46% (inactive)
same,superoxide response (% of plate),[12],87.6% (inactive)
same,aptamer binding inhibition,[13],6% (inactive)
same,response,[14],2.64% (inactive)
same,inhibition,[15],0.05% (inactive)
same,response,[16],0.98% (inactive)
same,binding (% of control),[17],101% (inactive)
same,efflux inhibition (fraction of control),[18],-0.28 (inactive)
same,inhibition,[19],8% (inactive)
same,differentiation response,[20],3.28% (inactive)

# From PubChem BioAssay
